{
  "source": "the supplement of paper PMC3724861",
  "note": "The entries come from a sample that favours hits as a whole. How many sequences the whole screen found active is unknown. A number with no mark means an inactive call.",
  "data": [
    {"tested_on": "T1, Caupolican (Caup) homeodomain DNA-binding domain", "T1 sequence": "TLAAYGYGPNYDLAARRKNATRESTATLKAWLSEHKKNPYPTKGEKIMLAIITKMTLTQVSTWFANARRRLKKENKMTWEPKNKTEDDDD", "experiment": "PBM E-score (8-mer, recovered from the published 9-mer minima) (E-score (dimensionless, -0.5 to 0.5)); Drosophila protein; higher = stronger relative binding preference, active = 0.31 or more", "method": "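Protein binding microarray (PBM): in vitro transcribed/translated Caupolican (Caup) homeodomain DNA-binding domain (residues 214-303) applied at 100 nM to a universal 8-mer PBM array (Agilent AMADID 015681). The 8-mer enrichment score (E-score, range -0.5 to 0.5) was computed, and each 9-mer score is the minimum E-score of its two constituent 8-mers. The E-score is the same for a 9-mer and its reverse complement; 0.31 is the stated binding threshold.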", "values": [
      {"sequence": "CCTGTTAG", "PBM E-score": 0.114},
      {"sequence": "CGCGCTAG", "PBM E-score": -0.142},
      {"sequence": "ATGATGTA", "PBM E-score": "≥ 0.383 (active)"},
      {"sequence": "ATGGACGG", "PBM E-score": -0.0288},
      {"sequence": "ATGGTGTC", "PBM E-score": 0.142},
      {"sequence": "CTGTCAAC", "PBM E-score": 0.186},
      {"sequence": "ACACCGTC", "PBM E-score": 0.0118},
      {"sequence": "CGTTTTCC", "PBM E-score": 0.0392},
      {"sequence": "AATGTTCG", "PBM E-score": 0.154},
      {"sequence": "CTGTAGTC", "PBM E-score": 0.0608},
      {"sequence": "ACGACATC", "PBM E-score": 0.26},
      {"sequence": "AGCACATA", "PBM E-score": 0.0614},
      {"sequence": "AACACGTC", "PBM E-score": 0.299},
      {"sequence": "GCCGTGTA", "PBM E-score": "0.341 (active)"},
      {"sequence": "GATGTCAA", "PBM E-score": "0.332 (active)"},
      {"sequence": "ACATGCCT", "PBM E-score": 0.254},
      {"sequence": "GTAGCAAC", "PBM E-score": 0.128},
      {"sequence": "ACATTTTC", "PBM E-score": 0.161},
      {"sequence": "TCATACAA", "PBM E-score": 0.163},
      {"sequence": "ACGTGTAA", "PBM E-score": "≥ 0.394 (active)"},
      {"sequence": "ACCTCGCC", "PBM E-score": -0.212},
      {"sequence": "CAGGTACG", "PBM E-score": -0.00719},
      {"sequence": "CACCAGGC", "PBM E-score": -0.132},
      {"sequence": "GCATGAAC", "PBM E-score": 0.104},
      {"sequence": "AACGTACA", "PBM E-score": "≥ 0.337 (active)"},
      {"sequence": "AGCCCATG", "PBM E-score": 0.00842},
      {"sequence": "ATTTGGAC", "PBM E-score": 0.134},
      {"sequence": "GTGTACAA", "PBM E-score": "0.396 (active)"},
      {"sequence": "CACTGAAG", "PBM E-score": -0.0338},
      {"sequence": "GACAACGA", "PBM E-score": 0.179},
      {"sequence": "CGCATGTA", "PBM E-score": "0.352 (active)"},
      {"sequence": "GCACTACA", "PBM E-score": 0.176},
      {"sequence": "AGCTTGTA", "PBM E-score": "0.368 (active)"},
      {"sequence": "ACCCAAGC", "PBM E-score": -0.122},
      {"sequence": "AGGAAGAA", "PBM E-score": -0.0327},
      {"sequence": "GTCGGCCA", "PBM E-score": -0.0886},
      {"sequence": "ACTGACAG", "PBM E-score": 0.0804},
      {"sequence": "ACGTACAT", "PBM E-score": "0.337 (active)"},
      {"sequence": "ACCTTGTG", "PBM E-score": 0.0927},
      {"sequence": "AACACAAG", "PBM E-score": 0.228},
      {"sequence": "CAAAGTAC", "PBM E-score": 0.172},
      {"sequence": "ACCCGATC", "PBM E-score": -0.0489},
      {"sequence": "AAATATGC", "PBM E-score": 0.00511},
      {"sequence": "CACATCTC", "PBM E-score": -0.00827},
      {"sequence": "GCCATGGA", "PBM E-score": -0.137},
      {"sequence": "AACCTATT", "PBM E-score": 0.0185},
      {"sequence": "AGTGTAAG", "PBM E-score": 0.215},
      {"sequence": "ATGTACAG", "PBM E-score": "0.343 (active)"},
      {"sequence": "CATGTCCG", "PBM E-score": 0.303},
      {"sequence": "AAGGGGTG", "PBM E-score": -0.101},
      {"sequence": "CTCCAGTC", "PBM E-score": -0.121},
      {"sequence": "GCATAATA", "PBM E-score": 0.169},
      {"sequence": "AGGCAAGC", "PBM E-score": -0.0636},
      {"sequence": "CTTGAAGA", "PBM E-score": -0.0903},
      {"sequence": "CAAGCCCC", "PBM E-score": -0.174},
      {"sequence": "ATGTCAAG", "PBM E-score": 0.309},
      {"sequence": "AACAAAAT", "PBM E-score": 0.209},
      {"sequence": "TAATGTAA", "PBM E-score": "0.315 (active)"},
      {"sequence": "AGTGATAA", "PBM E-score": 0.126},
      {"sequence": "CGATAACA", "PBM E-score": 0.244},
      {"sequence": "ACACGGTC", "PBM E-score": 0.219},
      {"sequence": "TATTACGA", "PBM E-score": 0.162},
      {"sequence": "ACAACATG", "PBM E-score": "0.441 (active)"},
      {"sequence": "ATGTAATC", "PBM E-score": "0.348 (active)"}
    ]}
  ]
}
